MbtI inh: inhibitors of Mycobacterium tuberculosis siderophore enzyme MbtI | purified MbtI enzyme, fluorescence intensity read-out | P9WFX0 | inhibition, % (concentration not given with the values) | actives 0.89% (n = 100,000) | AID 493033; in the data active = inhibition mostly above about 56%, no sharp cut-off; inactive = mostly below about 77%
AID504770: growth inhibitors of E. coli YBA685 in a screen for V. cholerae RctB (chromosome II replication) inhibitors; E. coli YBA685 rctB-dependent plasmid, OD600 growth, 3 h; active compounds read low; z-score (concentration not given with the values); AID 504770; actives 0.27% (n = 130,000); in the data active = z-score below about -2, passing the limit was not always enough
Mtb MenB inh: Mtb MenB enzyme inhibition | P9WNP5 | AID 540299 | actives 0.43% (n = 100,000) | MenB enzyme assay, absorbance read-out | inhibition, % (test concentration not listed); in the data active = inhibition above about 21%, passing the limit was not always enough
Target sequence (P9WNP5 whole entry, looked up): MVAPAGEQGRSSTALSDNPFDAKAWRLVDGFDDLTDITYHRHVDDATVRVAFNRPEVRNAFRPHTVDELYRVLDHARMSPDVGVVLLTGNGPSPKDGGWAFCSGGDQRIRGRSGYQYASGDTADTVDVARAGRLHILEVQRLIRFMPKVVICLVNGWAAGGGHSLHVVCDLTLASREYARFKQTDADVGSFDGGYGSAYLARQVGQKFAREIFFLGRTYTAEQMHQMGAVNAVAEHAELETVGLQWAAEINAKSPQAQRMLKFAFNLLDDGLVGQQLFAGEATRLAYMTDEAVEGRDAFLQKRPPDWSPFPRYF
Polio RdRp inh: inhibitors of poliovirus RNA polymerase binding and polymerization. poliovirus polymerase elongation, fluorescence polarization; active compounds read low. % elongation, % (compound at 16.7 µg/mL). actives 0.66% (n = 150,000); in the data active = % elongation below about 90%
The depositor's hits bear a star. Most compounds without a hit are left out; they make up all but 1.5% or so of the library.

Results for CSc1ccc(-c2nc3ccccc3c(=O)[nH]2)cc1 ?
MbtI inh: -7; AID504770: -0.9; Mtb MenB inh: 0; Polio RdRp inh: 98

How did O=c1[nH]nc(SCCS(=O)(=O)c2ccc(F)cc2)n1C1Cc2ccccc2C1 do in these assays?
AID504770: -0.15

What do the screens show for `CC(C)N(C(=O)Cn1c(-c2cccnc2)ccc(C#N)c1=O)C(C)C`?
MbtI inh: 13; AID504770: -2.5; Mtb MenB inh: -21; Polio RdRp inh: 99

How did CCN(c1ccccc1)S(=O)(=O)c1ccc(Cl)cc1 do in these assays?
MbtI inh: -11; AID504770: 0.25; Mtb MenB inh: -53; Polio RdRp inh: 102

Results for Cc1cc(=S)nc(-c2ccccn2)[nH]1 ?
MbtI inh: 81*; AID504770: -0.35; Mtb MenB inh: -40; Polio RdRp inh: 155

How did CCN(CC)C(=S)SSC(=S)N(CC)CC do in these assays?
MbtI inh: 98*; AID504770: -1.1; Mtb MenB inh: 3; Polio RdRp inh: 99

Results for Cc1ccccc1Cn1c(=O)n(Cc2ccco2)c(=O)c2sc3ccccc3c21 ?
Polio RdRp inh: 105

What do the screens show for `Fc1ccc(NC(=S)N2CCCCC2)cc1`?
MbtI inh: -2; AID504770: -0.1; Mtb MenB inh: -7; Polio RdRp inh: 100

What do the screens show for `Cc1ccc(-c2cn3c(=S)[nH]nc3s2)cc1`?
MbtI inh: 98*; AID504770: 0.25; Mtb MenB inh: -51; Polio RdRp inh: 100

How did COC(=O)c1c(-c2cccs2)csc1NC(=O)c1cc(OC)cc(OC)c1 do in these assays?
Polio RdRp inh: 71*

What do the screens show for `COC(=O)CN(C)c1nnc(N)s1`?
MbtI inh: 96*; AID504770: -0.75; Mtb MenB inh: -5; Polio RdRp inh: 91

How did CC1=NN(c2ccccc2)C(=S)/C1=C\N1CCCCC1 do in these assays?
MbtI inh: 98*; AID504770: 0.75; Mtb MenB inh: -40; Polio RdRp inh: 104

Results for CCN(CC)C(=O)COc1ccc2c(CC(=O)O)coc2c1 ?
MbtI inh: -9; AID504770: -2.6*; Mtb MenB inh: -6; Polio RdRp inh: 104

What do the screens show for `CC(C)Sc1n[nH]c(=S)s1`?
MbtI inh: 98*; AID504770: -0.5; Mtb MenB inh: -104; Polio RdRp inh: 88*

What do the screens show for `CCOc1cc(C2N3CCc4ccccc4C3CN2S(=O)(=O)c2ccc(C)cc2)ccc1OC` (stereo not given)?
AID504770: -0.05; Mtb MenB inh: -4; Polio RdRp inh: 98

How did Cc1cc(C(=O)COC(=O)c2cc(=O)[nH]c3ccccc23)c(C)n1C do in these assays?
MbtI inh: 12; AID504770: 2.4; Mtb MenB inh: -34; Polio RdRp inh: 99

How did Cc1cc(C)n(CCc2nc(-c3ccc(C)c(C)c3)cs2)n1 do in these assays?
MbtI inh: 73*; AID504770: 0.55; Mtb MenB inh: -47; Polio RdRp inh: 82*

Results for COc1cccc(N2C(=O)CN=C2Nc2nc(C)cc(C)n2)c1 ?
AID504770: 1.2; Mtb MenB inh: -8; Polio RdRp inh: 107

How did Cc1ccc(C(=O)N/C(=C/c2ccccc2)C(=O)NCc2ccco2)cc1 do in these assays?
MbtI inh: -22; AID504770: -0.2; Mtb MenB inh: 46*; Polio RdRp inh: 102

What do the screens show for `O=C1c2ccccc2C(=O)N1Cn1ncc(Cl)c(Cl)c1=O`?
MbtI inh: 1; AID504770: -0.65; Mtb MenB inh: -16; Polio RdRp inh: 106

What do the screens show for `CC(Nc1ccc(-c2nc(-c3cccnc3)no2)cc1[N+](=O)[O-])c1ccccc1` (stereo not given)?
Polio RdRp inh: 105

What do the screens show for `CCOC(=O)c1c(NC(=O)COC(=O)c2ccc(Br)o2)sc(C)c1CC`?
MbtI inh: -4; AID504770: 1.1; Mtb MenB inh: -21; Polio RdRp inh: 112

How did Cc1c(Cl)cccc1N1CC(C)(C)C1=O do in these assays?
AID504770: -0.4

What do the screens show for `Cc1nn(CCC#N)c2c1P(=S)(N1c3ccccc3CC1C)/C(=C1\N(C)c3ccccc3C1(C)C)C=N2` (stereo not given)?
MbtI inh: 57*; AID504770: 1.9; Mtb MenB inh: -60; Polio RdRp inh: 98

What do the screens show for `CCN(CC)CCNC(=O)c1ccc2c(=O)n3nc(Nc4ccccc4)sc3nc2c1`?
Polio RdRp inh: 81*

How did Cc1nc(-c2cccs2)cs1 do in these assays?
MbtI inh: 1; AID504770: -0.2; Polio RdRp inh: 100

How did COc1ccc(C(=O)n2c3c(c(=O)n2-c2ccccc2)Cc2ccc(OC)cc2O3)cc1 do in these assays?
MbtI inh: 0; AID504770: 0.15; Mtb MenB inh: 54*; Polio RdRp inh: 101

What do the screens show for `O=C(Nc1ccc(Cl)cc1Cl)c1c(O)c2c(n(Cc3ccco3)c1=O)CCCC2`?
AID504770: 0.15; Mtb MenB inh: -3; Polio RdRp inh: 103

Results for CCOC(=O)c1ccc(NC(=S)NC(C)c2ccc3c(c2)OCCO3)cc1 (stereo not given) ?
MbtI inh: -1; AID504770: 0.6; Mtb MenB inh: -23; Polio RdRp inh: 54*

Results for Cc1nn(Cc2ccc(C(=O)Sc3ccc(C(F)(F)F)cn3)o2)c(C)c1Br ?
MbtI inh: 86*; AID504770: 0.55; Mtb MenB inh: 9; Polio RdRp inh: 104

How did COc1nc(C)cc(C)c1C(=O)O do in these assays?
AID504770: -0.15

Results for Sc1sccc1C=NC1CCCCC1 ?
MbtI inh: 99*; AID504770: -0.45; Mtb MenB inh: -206; Polio RdRp inh: 98

Results for CCCCc1ccc(N2C(=O)C=CC2=O)cc1 ?
MbtI inh: 98*; AID504770: -1.1; Polio RdRp inh: 101

What do the screens show for `O=C(c1cnoc1)c1cc(Cl)cc(Cl)c1O`?
MbtI inh: -29; AID504770: -0.4; Polio RdRp inh: 101

How did S=c1[nH]nc(-c2ccncc2)n1-c1ccc2c(c1)OCO2 do in these assays?
MbtI inh: 62*; AID504770: 0.9; Mtb MenB inh: -4; Polio RdRp inh: 99

How did S=c1nc(Cc2ccc(Cl)cc2)[nH][nH]1 do in these assays?
MbtI inh: 97*; AID504770: 0.3; Mtb MenB inh: -51; Polio RdRp inh: 93

How did CC(=O)Oc1cc(C)c2c(=O)c(-c3csc(C)n3)coc2c1 do in these assays?
MbtI inh: -11; AID504770: -0.5; Mtb MenB inh: -158; Polio RdRp inh: 104

What do the screens show for `COc1ccccc1/C=C1/C(=O)ON=C1C`?
MbtI inh: 9; AID504770: -2.8*; Mtb MenB inh: -13; Polio RdRp inh: 103

What do the screens show for `CC(C)(C)SCC(=O)O`?
MbtI inh: -7; AID504770: 0.15; Mtb MenB inh: 7; Polio RdRp inh: 84*

What do the screens show for `O=C(Nc1ccccc1Cl)c1cc2c(s1)CCC2`?
MbtI inh: 4; AID504770: -1.5; Polio RdRp inh: 102

How did Cc1ccc(NC(=O)Cn2cc(C#N)c3ccccc32)cc1 do in these assays?
MbtI inh: 3; AID504770: 1.8; Mtb MenB inh: 56*; Polio RdRp inh: 102

How did CC1c2cccc(O)c2CC2=C(O)C3(O)C(O)=C(C(N)=O)C(=O)C(N(C)C)C3C(O)C21 (stereo not given) do in these assays?
AID504770: -4.1*; Mtb MenB inh: -78; Polio RdRp inh: 92

Bioassay records (PubChem)
